# From paper PMC5540273 (PLoS ONE, 2017)
# Key:
# Conditions in all cases: concentration: 1 μM, replicates: in singlicate; n = 1
# CDKL3 = tested on: CDKL3
# CDKL5 = tested on: CDKL5
# CHEK1 = tested on: CHEK1
# CHEK2 = tested on: CHEK2
# CIT = tested on: CIT
# CLK1 = tested on: CLK1
# CLK2 = tested on: CLK2
# CLK3 = tested on: CLK3
# CLK4 = tested on: CLK4
# CSF1R-autoinhibited = tested on: CSF1R-autoinhibited
# 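Further: KINOMEscan kinase panel screen.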
Structure (SMILES),%Inh (CDKL3) [%],%Inh (CDKL5) [%],%Inh (CHEK1) [%],%Inh (CHEK2) [%],%Inh (CIT) [%],%Inh (CLK1) [%],%Inh (CLK2) [%],%Inh (CLK3) [%],%Inh (CLK4) [%],%Inh (CSF1R-autoinhibited) [%]
Nc1nccc2scc(-c3ccc4c(c3)CCN4C(=O)Cc3ccccc3)c12 [GSK2576924],0,0,0,0,46,34,19,0,25,0
COc1cc(Nc2ccnc3ccc(C(F)(F)F)cc23)cc(OC)c1OC [GW577382],8,0,0,0,11,25,0,0,14,14
Cc1c(Cn2c(C)nn3c(=O)cc(N4CCO[C@H](C)C4)nc23)cccc1C(F)(F)F [GSK2373690],0,7,2,0,1,27,16,23,32,0
Cl.c1ccc(Cn2cnc3cc(Nc4ncnc5ccccc45)ccc32)cc1 [GW272142],0,0,0,0,0,27,0,72,20,0
